Experimental findings from PubChem BioAssay (NCI) are described below.

Common to all, as to assay: NCI-60 one-dose screen, 48 h (100 = growth as untreated, 0 = no growth, -100 = all killed)
Assay [1] relates to NCI-H23 lung. The note with it: 10 µM unless noted.
Assay [2] has as its system NCI-H226 lung. The conditions noted are these: 10 µM unless noted.
In assay [3] the test system is NCI-H322M lung. The note with it: 10 µM unless noted.
The test system of assay [4] is HOP-62 NSCLC. The note with it: 10 µM unless noted.
The subject of assay [5] is NCI-H460 lung. The conditions noted are these: 10 µM unless noted.
In assay [6] the test system is HOP-92 NSCLC. The note with it: 10 µM.
Assay [7] has as its system NCI-H522 lung. The conditions noted are these: 10 µM unless noted.
Assay [8] relates to A549/ATCC NSCLC. The note with it: 10 µM unless noted.
For assay [9], the system named is 786-0 renal. The conditions noted are these: 10 µM unless noted.
The subject of assay [10] is COLO 205 colon. The conditions noted are these: 10 µM unless noted.
Assay [11] deals with DU-145 prostate. The conditions noted are these: 10 µM unless noted.
In assay [12] the test system is K-562 leukemia. The note with it: 10 µM unless noted.
The subject of assay [13] is MALME-3M melanoma. The conditions noted are these: 10 µM unless noted.
For assay [14], the system named is MDA-MB-231 breast. The note with it: 10 µM unless noted.
The test system of assay [15] is SF-268 CNS. The conditions noted are these: 10 µM unless noted.
Assay [16] concerns SF-295 CNS. The conditions noted are these: 10 µM unless noted.
Assay [17] relates to SF-539 CNS. The note with it: 10 µM unless noted.
In assay [18] the test system is UACC-257 melanoma. The note with it: 10 µM unless noted.

This is part of a sample that, as a whole, favours compounds with a hit. Of some 83,000 tested, about 20% had one in any assay.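 Values shown are percent growth following 48 h exposure of cells in 96-well plates to a single concentration of compound; below 10 was considered active.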 A number with no mark means an inactive call. The source made the active and inactive calls.

On to `CCOP(=O)(OCC)OC[C@]12CCC(C)(C)C=C1[C@H]1CC[C@@H]3[C@@]4(C)CC[C@H](OP(=O)(OCC)OCC)C(C)(C)[C@@H]4CC[C@@]3(C)[C@]1(C)CC2`, for which the growth was -38.4% (active) in assay [1]; -72.3% (active) in assay [2]; 1.63% (active) in assay [3]; -38.3% (active) in assay [4]; -62.2% (active) in [5]; -65.2% (active) in [6]. For the same compound, the growth was -59.1% (active) in [7]; -45.3% (active) in assay [8]; -59.7% (active) in [9]; -43.1% (active) in assay [10]; -70.2% (active) in assay [11]; 4.74% (active) in assay [12]. In addition, the growth in [13] was -12.8% (active); in assay [14], -55.2% (active); in assay [15], -59.7% (active); in [16], -66.2% (active); in assay [17], -84.1% (active); in assay [18], -8.01% (active).

Turning to `C#CCOc1ccc(/C=N\Nc2nc(-c3ccc(C)cc3)cs2)cc1OC`, the growth was 87.2% in [1]; 86.8% in [2]; 92.2% in assay [3]; 98.5% in [4]; 95.5% in assay [5]; 73.3% in assay [6]. The growth in assay [7] is 74.5%; in assay [8], 88.6%; in assay [9], 99.2%; in assay [10], 94.6%; in assay [11], 85.3%; in assay [12], 69.6%. Also, the growth is 116% in assay [13]; 88.6% in assay [14]; 102% in [15]; 92.4% in [16]; 96.4% in assay [17]; 93.3% in assay [18].

As to `O=C(CNc1nc(-c2cccc([N+](=O)[O-])c2)cs1)Nc1cccc([N+](=O)[O-])c1`, the growth in assay [1] is -29.7% (active); in assay [2] it was -35.9% (active); in assay [3], 58.9%; in assay [4], 17.3%; in assay [5] it was -15.7% (active); in [6] it was -39.4% (active). The growth in assay [7] is -36.2% (active); in [8], -19% (active); in [9], -13.6% (active); in [10], -30.8% (active); in assay [11] it was -6.15% (active); in assay [12], 8.33% (active). Further, the growth was -70.8% (active) in assay [13]; -28.8% (active) in assay [14]; -4.97% (active) in assay [15]; 0.245% (active) in assay [16]; -29.6% (active) in assay [17]; -13% (active) in assay [18].

Consider `CCOc1ccc(NC2=C(Cl)C(=O)c3nc(C)ccc3C2=O)cc1`, for which the growth in [1] was -61% (active); in assay [2], -52.6% (active); in assay [3] it was 32.4%; in [4] it was 72.1%; in assay [5], 13.4%; in assay [6] it was -87% (active). The growth in assay [7] is -61.6% (active); in assay [8], 46.2%; in assay [9] it was 8.39% (active); in assay [10] it was 98.2%; in assay [11], -92.7% (active); in assay [12] it was -4.17% (active). The growth in assay [13] is -90.6% (active); in [14] it was -71.7% (active); in assay [15] it was 32.3%; in [16], 51%; in assay [17], -58.8% (active); in assay [18] it was -89.2% (active).

As for `CC(=O)c1cc(C(=O)c2ccc(Br)cc2)n2cc(C)cc(C)c12`, the growth in [1] is 102%; in [2], 86.4%; in [3], 100%; in [4] it was 85.6%; in [5] it was 88.7%; in [6], 99%. The growth in [7] is 85.3%; in assay [8] it was 97.1%; in assay [9] it was 89.4%; in assay [10] it was 97.7%; in assay [11] it was 94.8%; in assay [12], 93.1%. Also, the growth in assay [13] is 111%; in assay [14], 90%; in assay [15], 89.7%; in [16], 96%; in assay [17], 88.4%; in [18], 105%.

On to `CCOC(=O)C1=NNC(c2ccc(Cl)cc2)C1C(=O)N1C(=S)NC(=O)C1CC(C)C` (stereo not drawn), for which the growth in assay [1] is 99.3%; in assay [2], 92%; in [3], 94.7%; in assay [4] it was 92.8%; in assay [5], 105%; in assay [6], 90.2%. The growth in [7] was 88.4%; in [8], 110%; in assay [9], 108%; in [10], 109%; in assay [11], 107%; in [12], 98.4%. Besides, the growth is 104% in assay [13]; 86.2% in [14]; 98.3% in [15]; 106% in assay [16]; 104% in [17]; 116% in [18].

As to `c1ccc(C(c2nc3ncncc3[nH]2)N2CSc3nc4ncncc4n3C2)cc1` (stereo not drawn), the growth is 55% in [1]; 56.2% in assay [2]; 64.3% in assay [3]; 26.3% in assay [4]; 83.6% in [5]; 64.9% in assay [6]. Further, the growth was 39.8% in [7]; 92.2% in assay [8]; 33.9% in assay [9]; 61.8% in [10]; 34.1% in [11]; 24.8% in assay [12]. The growth in [13] is 58.5%; in assay [14], 49.7%; in [15], 66.8%; in assay [16], 39.6%; in assay [17], 49.5%; in assay [18], 76%.

Turning to `COc1cc(/C=C2\C(=O)Nc3ccccc32)ccc1OCc1ccc(F)cc1`, the growth in [1] was 99%; in [2], 100%; in [3], 103%; in assay [4], 100%; in [5], 86.4%; in [6] it was 99.8%. For the same compound, the growth in assay [7] is 91.9%; in [8] it was 108%; in assay [9] it was 107%; in assay [10] it was 111%; in assay [11], 106%; in assay [12] it was 104%. The growth in assay [13] was 99.8%; in assay [14], 100%; in assay [15], 105%; in assay [16] it was 102%; in assay [17] it was 102%; in assay [18], 118%.

Take `O=C(O)c1ccc(-n2cc(CNc3cccc(Cl)c3)c(-c3ccc(F)cc3)n2)cc1`: the growth in assay [1] is 101%; in assay [2] it was 112%; in [3], 103%; in assay [4], 101%; in assay [5] it was 98%; in assay [6], 105%. The growth in [7] is 92.2%; in assay [8], 92.7%; in assay [9] it was 110%; in assay [10], 120%; in assay [11], 102%; in assay [12], 76.4%. Moreover, the growth was 82.8% in assay [13]; 91.7% in assay [14]; 109% in assay [15]; 87.6% in assay [16]; 96.1% in [17]; 96.8% in [18].

With `C=CCn1c(-c2nc3ccc(C(=C(C#N)C#N)c4ccccc4)cc3[nH]2)cc2cc(Br)ccc21`, the growth was 46.9% in [1]; 66.4% in assay [2]; 70.6% in assay [3]; 59.5% in [4]; 42.2% in assay [5]; 63% in [6]. Further, the growth in assay [7] was 60.2%; in [8], 51.7%; in assay [9] it was 59.2%; in assay [10], 65.3%; in [11], 72.4%; in assay [12], 23.7%. Also, the growth was 84.1% in [13]; 58.3% in assay [14]; 62.9% in assay [15]; 43.1% in [16]; 65.3% in [17]; 70.9% in assay [18].

In the case of `O=C(NNc1nc2cc(F)ccc2n2c(CN3CCCC3)ccc12)c1cnccn1`, the growth in assay [1] is 26.3%; in assay [2], 18.2%; in assay [3] it was 27.1%; in assay [4], 17.6%; in assay [5], 2.93% (active); in [6] it was 18.2%. The growth in [7] is -3.33% (active); in [8], 13.6%; in [9], 12.7%; in assay [10], 7.69% (active); in [11], 17.2%; in assay [12], 11.1%. Also, the growth in assay [13] was 37.4%; in [14], 31.4%; in assay [15], 22.1%; in assay [16], 6.2% (active); in assay [17] it was 1.5% (active); in assay [18], 0.872% (active).
